Only some compounds are listed: those with a hit (about 1.2% of all), similar ones and a draw of the others.
NOD2 RIPK2 PPI = inhibitors of human NOD2-RIPK2 interaction; 360,000 compounds, 0.38% hits; inhibition, % at 4.98 µM; CHO BLA complementation NOD2-RIPK2, CCF4 ratio; O43353; in the data active = inhibition above about 21%;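 note: 0% = vehicle only and 100% = reference blocker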
ABHD5-PLIN5 inh = inhibitors of human ABHD5-perilipin-5 interaction; Q00G26+Q8WTS1; Split G. princeps luciferase complementation, luminescence, 4 h; inhibition, % at 4 µM; 360,000 compounds, 0.78% hits;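 active = inhibition above the mean inhibition across every tested compound plus 3 SD, cut at about 22% in these data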;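 note: 0% = DMSO only wells and the 100% control is not disclosed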
TLR9-MyD88 block = inhibitors of human TLR9-MyD88 binding; Q9NR96+Q99836; CHO BLA complementation TLR9-MyD88, CCF4 FRET ratio; inhibition, % at 4.98 µM; 340,000 compounds, 0.21% hits;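 active = inhibition above the mean over all tested compounds plus 3 SD, cut at about 21% in these data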;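 note: 0% = DMSO only wells and 100% = clavulanate BLA inhibitor control wells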
TLR4 MyD88 comp = blocks binding of human TLR4 to MyD88. 200,000 compounds, 0.18% hits. HeLa CL3-4 TLR4/MyD88 BLA complementation, FRET ratio. AID 861. inhibition, % at 8.4 µM; in the data active = inhibition above about 25%;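 note: 0% = vehicle and 100% = reference inhibitor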
An asterisk follows results filed as active; · = no result shown.

SMILES	NOD2 RIPK2 PPI	ABHD5-PLIN5 inh	TLR9-MyD88 block	TLR4 MyD88 comp
Cc1ccc(CN2CCN(C3CCOCC3)CC2CCO)cc1 (stereo not drawn)	1	1	8	-30
O=C(NCCCn1ccnc1)c1ccccc1Cl	-6	3	-9	·
C#CCOCCOCCOCCNc1nc(N2CCN(C(=O)CCCCCCCCCCNC(=O)[C@H](CCCCN)n3cc(CCO)nn3)CC2)nc(N2CCN(C(=O)CCCCCCCCCCNC(=O)[C@H](CCCN=C(N)N)n3cc(C[C@@H](C)CC)nn3)CC2)n1	20	50*	22*	·
Cc1nc2ccc(NC(=O)c3cc([N+](=O)[O-])cc([N+](=O)[O-])c3Cl)cc2s1	4	56*	-9	3
CCOC(=O)N1CCC(NC(=O)c2ccc3c(c2)N=C(CC)c2cc(C)ccc2S3)CC1	2	6	-4	·
C#CCOCCOCCOCCNc1nc(N2CCN(C(=O)CCCCCCCCCCNC(=O)[C@@H](CCSC)n3cc(CCO)nn3)CC2)nc(N2CCN(C(=O)CCCCCCCCCCNC(=O)[C@H]([C@@H](C)CC)n3cc(CCCCN=C(N)N)nn3)CC2)n1	30*	57*	1	·
Oc1ccccc1CNc1cnc2ccccc2c1	-5	-12	2	4
CCc1cc(C(=O)N/N=C/c2ccc(O)cc2)c2ccccc2n1	1	23*	-13	·
O=C(O[C@@H]1OC2COC(=O)c3cc(O)c(O)c(O)c3-c3c(cc(O)c(O)c3O)C(=O)O[C@@H]([C@H]1O)[C@@H]2O)c1cc(O)c(O)c(O)c1	-6	28*	-3	1
Cn1cc(C(=O)NC2CCCCC2)c(=O)c2cc(S(=O)(=O)N3CCOCC3)ccc21	-1	2	-4	·
Cc1ccc(CNc2ccc([N+](=O)[O-])cc2C(N)=O)cc1	2	-14	7	·
O=C1CCCN1CCC1CCN(C2CC(=O)N(c3ccc(Cl)cc3)C2=O)CC1 (stereo not drawn)	22*	18	-3	15
N#Cc1cccc(C=C(C(=O)c2ccccc2)c2ccccc2)c1	3	22*	·	·
COc1ccc(NC(=O)c2cnn(-c3ccccc3)c2C)cc1	-1	-9	0	·
Oc1ccc(Cl)cc1-c1cc(-c2ccco2)[nH]n1	-5	14	0	0
Nc1ccccc1C=C1Cc2ccccc2C1=O	4	11	8	·
COc1ccc(-c2nc3c(c(SCC(=O)Nc4cccc(O)c4)n2)Cc2c(CO)cnc(C)c2O3)cc1	-9	33*	8	·
CC(NC(=O)c1ccc(C23CC4CC(CC(C4)C2)C3)cc1)C(=O)O (stereo not drawn)	5	6	3	4
Cc1ccc(N2C(=O)CC(N3CCN(c4ccc(F)cc4)CC3)C2=O)c(C)c1 (stereo not drawn)	-9	-9	-8	·
N=c1c(S(=O)(=O)c2ccc(Cl)cc2)cc2c(=O)n3ccccc3nc2n1Cc1ccco1	19	28*	8	·
N=c1c(S(=O)(=O)c2ccc(Br)cc2)cc2c(=O)n3ccccc3nc2n1Cc1ccco1	17	34*	-44	·
Cc1ccc(C(=O)O)cc1-c1ccc(/C=C2\SC(=O)N(CC(=O)Nc3ccccc3)C2=O)o1	-4	-2	0	-5
CS(=O)(=O)c1ccc(N)c(SSc2cc(S(C)(=O)=O)ccc2N)c1	1	83*	0	·
C=C(C)c1nc(Oc2ccccc2)nc(Oc2ccccc2)n1	-6	11	-16	·
COc1cccc(N2CCN(c3ncnc4c3[nH]c3ccccc34)CC2C)c1 (stereo not drawn)	·	·	·	12
SMILES	NOD2 RIPK2 PPI	ABHD5-PLIN5 inh	TLR9-MyD88 block	TLR4 MyD88 comp
CC(C)C[C@H](N)c1nnc(S(=O)(=O)Cc2ccc(F)cc2)o1	9	31*	11	12
O=C(CN1CCN(c2ccccc2)CC1)c1ccc2cc[nH]c2c1	-14	2	3	-11
COc1ccc(C2CC(c3cccs3)=NN2S(C)(=O)=O)cc1 (stereo not drawn)	-5	0	9	·
S=C1Cc2ccccc2N1	0	86*	1	·
C#CCOCCOCCOCCNc1nc(N2CCN(C(=O)CCCCCCCCCCNC(=O)[C@H](CCCCN)n3cc(CCO)nn3)CC2)nc(N2CCN(C(=O)CCCCCCCCCCNC(=O)[C@H](CCCCN)n3cc(CCO)nn3)CC2)n1	8	29*	-7	·
O=C(N/N=C\C=C\c1ccco1)C1COc2ccccc2O1 (stereo not drawn)	-14	23*	-1	·

Compound activity (PubChem BioAssay)
